The test concerns the target AMP-activated protein kinase, AMPK (Homo sapiens) (UniProt P54646+O43741+P54619+Q9UGJ0+Q9Y478+Q13131+Q9UGI9). The test can be described thus: AMP-dependent Kinase enzyme assay. An in vitro enzyme assay that detects ADP turnover that is directly proportional to AMPK activity. This uses naive AMPK that is activated during the assay with MK-8722. Format: functional. Details: scale not given: direction of the effect not stated beside the values. Conditions: 30 µM.
`CCSCCn1cc(-c2ncc[nH]2)nn1`: the Percent Effect is -2.81%.
To `Cc1ccc(C2CSCCN2CCS(C)(=O)=O)cc1` (stereo not given) belongs -3.45%.
Turning to `C[C@@H]1CN(Cc2cc3ccccc3n2C)CC[C@]1(C)O`, the Percent Effect was 5.04%.
For `CN(CC(=O)NC(C)(C)C)Cc1cccc2c1OCCO2`, the Percent Effect was -9.42%.
To `Cc1nc(O)cc(C2(C)CCCNC2)n1` (stereo not given) belongs 19.4%; to `CCN1CC2(CCC1=O)CCN(Cc1cccc(OC(F)F)c1)CC2`, -0.304%.
To `CCC[C@H]1CN(Cc2cc(C#N)n(C)c2C)C[C@@H]1NS(=O)(=O)CC` belongs -157%; to `CCc1nc(N)nc(NCCC(=O)NC2CCCCC2)c1C`, 0.541%; to `Cc1cccc(CN2CCCC2c2cccc(Nc3nccs3)n2)c1` (stereo not given), 6.23%.
In the case of `NC(=O)c1ccc(N2CCN(CCCc3cn[nH]c3)CC2)cc1`, the Percent Effect was -7.64%.
As for `CC(C)C1CCCN1C(=O)Nc1ccc(=O)n(C)c1` (stereo not given), the Percent Effect stood at 56.6%.
In the case of `Cc1noc(C)c1CN(C)C(=O)c1nc(N2CCCC2)ncc1Cl`, the Percent Effect was 3.43%.
`N#Cc1c(N)nc2c(c1-c1c[nH]nc1C1CCCCC1)CNCC2`: the Percent Effect was found to be 17.6%.
Turning to `Cc1nn(C)c(C)c1-c1ccc(=O)n(C(C)C(=O)NC2CCCCC2)n1` (stereo not given), the Percent Effect was 12.6%.
To `COCCCC1CCCN(Cc2c(C)ccc3ncccc23)C1` (stereo not given) belongs -4.38%.
Regarding `O=C(NCCc1cc(N2CCOCC2)nc(NC2CC2)n1)C1CCCO1` (stereo not given), the Percent Effect is -0.703%.
`CC(=O)NCCNC(=O)NCc1ccc(-n2ccc(C(F)(F)F)n2)cc1`: the Percent Effect is -0.713%.
To `CC(C)Oc1ccccc1CNC(=O)N(C)CC(F)F` belongs 1.53%.
To `CCN(C)S(=O)(=O)N1CCC(C(O)c2ccc(F)cc2)CC1` (stereo not given) belongs -1.14%; to `COc1ncccc1C(=O)NCCn1nc(C)ccc1=O`, -4.66%; to `Cc1cccc(-c2noc(Cn3nc(C(N)=O)ccc3=O)n2)c1`, 5.3%.
Turning to `COc1ccc(S(=O)(=O)Nc2cccnc2-n2cncn2)c(C)c1`, the Percent Effect was -5.19%.
To `FC(F)(F)c1cccc(OC2CCN(Cc3c[nH]cn3)CC2)c1` belongs 18%; to `COCCCN1CC2(CCN(C(=O)c3ccc(=O)n(C)c3)CC2)CC1=O`, 9.31%.
To `CCn1c(C2CCNCC2)nn(CCn2ccc(C)n2)c1=O` belongs 5.45%.
On to `CN(Cc1ccccc1)c1cnn(CC2CCCCO2)c(=O)c1` (stereo not given), for which the Percent Effect was determined as 7.07%.
Consider `Cc1nn(C)c(C)c1S(=O)(=O)NCC1(C(N)=O)CCOCC1`, for which the Percent Effect came to 0.589%.
Turning to `CCC1c2ccccc2CCN1CCNS(C)(=O)=O` (stereo not given), the Percent Effect is -4.87%.
To `COCCN(Cc1sccc1C)C(=O)c1c(O)cccc1F` belongs 0.607%.
As for `Fc1ccc(N2CCN(CCCc3cn[nH]c3)CC2)cc1`, the Percent Effect came out at 3.93%.
As to `CCn1nc(C)cc1C(=O)N1C[C@@H](CN(C)C)[C@@H](CO)C1`, the Percent Effect stood at 0.455%.
In the case of `Cc1cc(F)ccc1N1CCCC(NC(=O)CCCn2ccnc2)C1` (stereo not given), the Percent Effect was found to be 8.09%.
To `O=C(NCCCNc1cccnc1)c1ccc2nccn2c1` belongs -8.67%; to `Cc1nc(CN2CCC(c3cc(N4CCCC4)ncn3)CC2)cs1`, 2.88%.
Consider `Fc1ccc(OCCCNC2=NCCN2)cc1`, for which the Percent Effect was -0.85%.
Take `Oc1cc(C2CCCCN2Cc2cccs2)nc(-c2ccccn2)n1` (stereo not given): the Percent Effect was 23.4%.
To `CN(C)c1nc(CNC(=O)Nc2cccc([S+](C)[O-])c2)cs1` (stereo not given) belongs 5.35%.
In the case of `O=C(Nc1ccccc1OCCc1ccccn1)N1CC[C@@H](O)C1`, the Percent Effect amounted to 8.55%.
In the case of `Cc1nc(CNC(=O)c2cc(COc3ccccc3F)[nH]n2)n[nH]1`, the Percent Effect was found to be 5.27%.
To `CN(Cc1cc(Br)cn1C)C(=O)Cc1cccnc1` belongs -10.2%.

The values are drawn from ChEMBL document CHEMBL3988442, “University of Dundee, Small-Polar-MMV Screening Library” (2021).
